Assay results taken from the supplement of paper PMC10338343.
± gives the standard deviation. The full ranking holds about 6,200 sequences; the median of “pre-steady-state target cleavage rate” is about 0.29, and the highest 2% start at about 2. Only a selection was taken, and the highest values are over-represented in it overall.

System: MIWI (PIWIL1) piRISC loaded with piRNA #1 (30 nt)
Experiment: pre-steady-state target cleavage rate (min^-1); MIWI and MILI are mouse PIWI proteins and EfPiwi is from a freshwater sponge; tags in brackets are library labels; higher = faster piRNA-guided slicing of the target
Details: guide: piRNA #1 5'p-UGAGGUAGUAGGUUGUAUAGUAUCCAGAGG; auxiliary factor: 500 nM mouse GTSF1
Method: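 Cleave-'n-Seq: a library of target RNAs (target site embedded in constant flanks, ACAGCATTCCGCGTTAGTGATATCCG... 5' flank; DNA-blocked outside the site) at 0.1 nM was incubated with 1 nM active mouse MILI or MIWI piRISC (synthetic 5'-monophosphorylated piRNA guide) with or without 500 nM mouse GTSF1 at 33 °C for 1 min to 16 h. Uncleaved targets were sequenced and normalised to non-target controls, and the pooled three trials were fitted to a burst-and-steady-state model to give the pre-steady-state cleavage rate (min^-1; k3 is constrained to at most 1e-4). Sequence is the target site only; target names encode pairing extent (gX:gY) and contiguous / 1-mismatch / 2-mismatch / bulge geometry. Fits with R² ≤ 0 are excluded.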

Sequence | pre-steady-state target cleavage rate
CCCUCUGGAUACUAUACAACCUACUACCUCA | 2.25 ± 0.12
GCUCAGGAUACUAUACAACCUACUACCUCA | 1.85 ± 0.11
GCUUGGAUACUAUACAACCUACUACCUCA | 1.87 ± 0.12
GCUCUCGGAUACUAUACAACCUACUACCUCA | 1.76 ± 0.088
GCUCAUGGAUACUAUACAACCUACUACCUCA | 1.98 ± 0.1
GGAGACCUAACUUAUACAACCUACUACCUCA | 0.23 ± 0.041
GCUCUGGAUAAUAUACAACCUACUACCUCA | 2.07 ± 0.13
GGAGACCUAUCUAUACAACCUACUACACUCA | 0.634 ± 0.061
CCUCUGCGAUACUAUACAACCUACUACCUCA | 2.19 ± 0.12
GGAGACGAUACUAUACAACAUACUACCUCA | 1.16 ± 0.077
GGUCUGGAUACUAUACAACUUACUACCUCA | 0.481 ± 0.028
GGAGACCAAACUAUACAACCUAGUACCUCA | 0.226 ± 0.033
GCUCUGGAUACUAUACAACCUACUAUCUCA | 2.32 ± 0.24
GGACUGGAUACCUAUACAACCUACUACCUCA | 1.15 ± 0.095
CCUGACGAUACUAUACAACCUACUACCUCA | 2.06 ± 0.12
GGACUGGAUACUUAUCAACCUACUACCUCA | 0.719 ± 0.1
CCUCACGAUACUAUACAACCUACUACCUCA | 2.1 ± 0.12
GGAGAGGAUACAAUACAACCUACUACCUCA | 1.18 ± 0.063
GCUGCUGGAUACUAUACAACCUACUACCUCA | 2.01 ± 0.14
GGAGAGCAUACUAUACAACGUACUACCUCA | 0.557 ± 0.036
GGACUCGAUUCUAUACAACCUACUACCUCA | 1.61 ± 0.14
GGUCGUGGAUACUAUACAACCUACUACCUCA | 1.72 ± 0.093
GGAGACCAUACUAAACAACCUACUUCCUCA | 0.195 ± 0.024
GCUCUGGAUACUAAACAACCUACAACCUCA | 1.23 ± 0.089
GGAGUUGAUACUAUACAACCUACUACCUCA | 1.97 ± 0.13
GGUCUGGAUACAUACAACCUACUACCUCA | 1.44 ± 0.11

Sequence | pre-steady-state target cleavage rate
GGACUGCUUACUAUACAACCUACUACCUCA | 1.54 ± 0.14
GGACUGGUUACUAUACAACCUACUACCUCA | 1.65 ± 0.13
GCUCUGGAUACCAUACAACCUACUACCUCA | 0.756 ± 0.059
GCUCAGCAUACUAUACAACCUACUACCUCA | 1.83 ± 0.11
GGUCUGCAUACUAUACAACCUACUACCUGA | 0.677 ± 0.13
GCUCUGCAUACUAUACAACCUACUACCACA | 1.98 ± 0.18
GCUCUGGAAUACUAUACAACCUACUACCUCA | 1.92 ± 0.1
GGUUUGGAUACUAUACAACCUACUACCUCA | 1.81 ± 0.084
GGUCUAGAUACUAUACAACCUACUACCUCA | 1.81 ± 0.11
GGAGUGGAUACUAUACUACCUACAACCUCA | 0.428 ± 0.052
GGAGACCUUUCUAUACAACCUAGUACCUCA | 0.238 ± 0.034
GGUCGGGAUACUAUACAACCUACUACCUCA | 1.66 ± 0.11
GCUCUGGAUACUAUACAACCUACUACCUACA | 1.87 ± 0.13
GGACUGGAUUCUAUACAACCUACUACCUCA | 1.63 ± 0.11
CCUGUGGAUACUAUACAACCUACAACCUCA | 0.383 ± 0.043
CCUCUGGAUACUAUACAACCUACUACCUCA [g2:g30:cont:t1A] | 1.96 ± 0.12
GCUCUGGAUACAUAUACAACCUACUACCUCA | 1.54 ± 0.083
GGAGAGGAUUCUAUACAACCUACUACCACA | 0.665 ± 0.047
GCUCUGAAUACUAUACAACCUACUACCUCA | 1.89 ± 0.12
GGACUGGAAACUUUACAACCUACUACCUCA | 0.689 ± 0.076
GGUCAGGAUACUAUACAUCCUACUACCUCA | 1.54 ± 0.079
GGAGACCAUAUAUACAACCUACUACCUCA | 0.184 ± 0.018
GCUCUGGAUACUAAUACAACCUACUACCUCA | 1.49 ± 0.09
GCUGUGGAUACUAUACAACCUACUACCUGA | 0.776 ± 0.18
GGAGUCCAUACUAUACAACCUACUACCUCA | 1.63 ± 0.091
GGUCUCGAUACUAUACAACCUACUACCACA | 0.758 ± 0.064

Sequence | pre-steady-state target cleavage rate
GGUCUGGAAACUAUACAACCUAGUACCUCA | 0.484 ± 0.077
GGUCUCGAUACUAUUCAACCUACUACCUCA | 1.86 ± 0.12
GGAGACCAUACUAUACAACCUACUACCUUCA | 1.59 ± 0.1
GCUCAGGAUACUAUACAACCUACUACCACA | 1.75 ± 0.1
GCUCUGGAUACUAUACAACCUACUAACCUCA | 1.71 ± 0.11
GGAGACCUAACUAUACAACGUACUAGCUCA | 0.024 ± 0.0084
CCUCUCGAUACUAAACAACCUACUACCUCA | 2.13 ± 0.14
GCUCUGGCAUACUAUACAACCUACUACCUCA | 2.17 ± 0.12
GGAGACCUAUCUAUACAACCUACUCACCUCA | 0.537 ± 0.059
CCUCUGGAUACUUACAACCUACUACCUCA | 1.3 ± 0.12
GCUGUGCAUACUAUACAACCUACUACCUCA | 1.91 ± 0.12
GCUCUGGAUACUAUACAACCUACUACUCUCA | 2.07 ± 0.12
GGAGUGGAUUCUAUACAACCUACUACGUCA | 0.522 ± 0.048
GGCCUGGAUACUAUACAACCUACUACCUCA | 1.74 ± 0.098
GCUCAGGAUACUAUUCAACCUACUACCUCA | 2.09 ± 0.13
GCUCUGGAUACUAUACAACCUACUACUUCA | 2.26 ± 0.14
GGUCUGGAUACUAUUCAACCUACUACCACA | 0.506 ± 0.045
GGACUGGAUACUAUACAACCUAGAACCUCA | 0.0154 ± 0.004
GGAGUGCAUUCUAUACAACCUACUACCUCA | 1.32 ± 0.11
GCUCUGCAUUCUAUACAACCUACUACCUCA | 1.65 ± 0.11
CCACUCGAUACUAUACAACCUACUACCUCA | 2.13 ± 0.14
CCUCUGGAUACUAUACAACCUACUACUCUCA | 2.32 ± 0.16
GCACUCGAUACUAUACAACCUACUACCUCA | 1.43 ± 0.059
GGUCAGGAAACUAUACAACCUACUACCUCA | 1.77 ± 0.12
GGAGACCUAUGAAUACUAGCUACUACCUCA | < 0.0001
